Bioassay records (PubChem)
DT40 TDP1 no CPT – qHTS for Inhibitors of human tyrosyl-DNA phosphodiesterase 1 (TDP1): qHTS in cells in absence of CPT | DT40 Tdp1-/- hTDP1 cells, no CPT, ATP luminescence, 48 h | AID 686978, 2013 | Potency, µM (top dose mostly 46.2 µM), inactives show top-dose activity change, negative = growth inhibition, actives largely listed as inhibitors | 15% of 420,000 active; note: potency is the fitted concentration of half-maximal effect; nearly all actives have a fitted effect of over 55% in size
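Cells were dispensed at 400 per well, compounds added by pin tool, plates incubated ≥48 hr at 37 °C, then CellTiter-Glo added for 30 min at room temperature before luminescence reading. Line: DT40 Tdp1-/- complemented with hTDP1; camptothecin omitted.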
IL-1B inflam inh – qHTS for Inhibitors of Inflammasome Signaling: IL-1-beta AlphaLISA Primary Screen. THP-1 LPS/ATP IL-1B secretion, AlphaLISA, 16 h; active compounds read low. activity change, % at 57.5 µM. 4.7% of 360,000 active. AID 743279, 2014; in the data active = activity change below about -50%; inconclusive = mostly about -30% to -49%
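Secreted IL-1B measured by AlphaLISA bead assay after 16 h compound exposure of THP-1 cells; compounds (final up to 57.5 uM) added 1 h before LPS (250 ng/mL) and ATP (1.25 mM) stimulation; lower signal means less secretion.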
HT1080-NT tox – qHTS for induction of synthetic lethality in tumor cells producing 2HG: qHTS for the HT-1080-NT fibrosarcoma cell line; HT-1080-NT fibrosarcoma viability, CellTiter-Glo ATP luminescence, 48 h; 1.6% of 360,000 active; AID 686970, 2013; Potency, µM (titrated, usually from 46.1 µM), for the others: at the highest dose activity, negative = less viability, most hits filed as cytotoxic;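 note: NT is the 2HG producing partner of a matched IDH1 knockdown line; potency is the fitted concentration of half-maximal effect; 0% = DMSO-treated cells and -100% = media-only wells without cells; nearly all actives have a fitted effect of over 55% in size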
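Toxicity toward the 2HG-producing NT line was scored as %Activity, normalised to DMSO and no-cell wells, from CellTiter-Glo luminescence after 48 hours' treatment.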
ALOX12 inh – Primary qHTS assay for inhibitors of human arachidonate 12S-lipoxygenase (ALOX12): Round 2. Polyunsaturated fatty acid lipoxygenase ALOX12 (Homo sapiens), P18054. purified 12hLO, xylenol orange hydroperoxide absorbance. Potency, µM (series often up to 108 µM), inactives show at the top dose activity change, negative = inhibition, hits mostly inhibitors. 1.1% of 580,000 active; note: potency is the fitted concentration of half-maximal effect
Target sequence (P18054 whole entry, looked up): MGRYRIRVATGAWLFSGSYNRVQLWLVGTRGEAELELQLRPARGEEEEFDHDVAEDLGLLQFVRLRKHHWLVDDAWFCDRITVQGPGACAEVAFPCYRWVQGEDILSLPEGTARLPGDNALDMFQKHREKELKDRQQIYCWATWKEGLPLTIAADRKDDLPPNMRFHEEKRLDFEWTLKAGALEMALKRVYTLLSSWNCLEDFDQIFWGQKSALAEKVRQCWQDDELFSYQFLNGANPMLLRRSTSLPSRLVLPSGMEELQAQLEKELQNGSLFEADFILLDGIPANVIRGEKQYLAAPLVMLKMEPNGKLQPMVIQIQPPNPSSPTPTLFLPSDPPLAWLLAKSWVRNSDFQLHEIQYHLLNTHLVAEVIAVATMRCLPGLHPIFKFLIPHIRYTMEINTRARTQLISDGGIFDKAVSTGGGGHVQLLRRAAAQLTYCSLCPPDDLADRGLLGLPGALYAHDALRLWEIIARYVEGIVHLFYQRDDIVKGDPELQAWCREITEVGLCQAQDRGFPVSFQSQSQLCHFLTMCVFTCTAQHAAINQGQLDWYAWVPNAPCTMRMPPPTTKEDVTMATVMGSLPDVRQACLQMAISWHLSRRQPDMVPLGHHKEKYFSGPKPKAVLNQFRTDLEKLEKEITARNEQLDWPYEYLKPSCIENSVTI
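Purified human 12hLO (150 nM final) in 25 mM Hepes, 0.01% Triton X-100, pH 7.0 was preincubated 15 min at room temperature with compound. Then 40 uM arachidonic acid was added, 30 min. Hydroperoxide was read by Fe-XO absorbance ratio 573/405 nm.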
HT1080 IDH1KD tx – qHTS for induction of synthetic lethality in tumor cells producing 2HG: qHTS for the HT-1080-IDH1KD cell line. HT-1080 IDH1 knockdown viability, ATP luminescence, 48 h. Potency, µM (doses to about 46.1 µM), inactives show at the highest dose activity, negative = toxicity, usual class: cytotoxic. 2% of 360,000 active;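 note: potency is the fitted concentration of half-maximal effect; 0% = DMSO wells and -100% = cell-free medium wells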
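Cytotoxicity counter-line: IDH1KD HT-1080, 48 h, CellTiter-Glo. Curves classed by r2, magnitude and activity.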
DT40 TDP1 CPT – qHTS for Inhibitors of human tyrosyl-DNA phosphodiesterase 1 (TDP1): qHTS in cells in presence of CPT; chicken DT40 Tdp1-/-;hTDP1 cells + 20 nM CPT, ATP luminescence, 48 h; Potency, µM (highest dose often 46.2 µM), for inactives: at the top dose activity change, negative = growth inhibition, actives largely listed as inhibitors; 12% of 420,000 active; AID 686979, 2013; note: potency is the fitted concentration of half-maximal effect; nearly all actives have a fitted effect of over 55% in size
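Chicken DT40 Tdp1-/- cells stably complemented with human TDP1 were seeded at 400 cells/well in medium containing 20 nM camptothecin, exposed to pin-transferred compounds, and grown at 37 °C for at least 48 hr. Viability was read as ATP luminescence.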
* = called active by the depositor; u = inconclusive; x = not tested or not shown; [ ] = dose if it differs, or a comment. This is one part of a sample in which hits are shown more often than they occur. Unless noted, calls come from the whole dose curve; as a rule, active = well fitted curve in the direction sought with a large enough effect; inconclusive = small, poorly fitted or top-dose-only effect, or another doubt; inactive = no such curve, though single readings can be large; an effect the other way counts as inactive or inconclusive. Unless noted, % is set by controls: 0 for no effect and ±100 for the full control effect.

SMILES | DT40 TDP1 no CPT | IL-1B inflam inh | HT1080-NT tox | ALOX12 inh | HT1080 IDH1KD tx | DT40 TDP1 CPT
CCOc1cc(/C=C/c2ccc3cccc([N+](=O)[O-])c3n2)ccc1O | 18µM* | -30 | -25% | u | -25% | u
CCN1CCN(c2ccc(N3CCN(S(=O)(=O)c4cccc(C)c4)CC3)nn2)CC1 | x | x | x | -4% | x | x
O=C(Cn1ccc(=O)[nH]c1=O)NC(c1ccc(Cl)cc1)c1cccs1 (configuration not stated) | x | x | x | -30% | x | x
CC(=O)c1ccc(C(=O)N2CCCC(C(=O)c3cccc(C(F)(F)F)c3)C2)s1 (configuration not stated) | x | x | x | 59% | x | x
Cn1c(=O)c2c(-c3ccccc3)n3c(c2n(C)c1=O)C(c1ccccc1[N+](=O)[O-])Nc1ccccc1-3 (configuration not stated) | -82% | x | x | -20% | x | 23µM*
Cc1ccc(S(=O)(=O)/N=C2/NC(=O)/C(=C/c3ccccc3)S2)cc1 | u | 38 | u | 13µM* | u | -12%
Cc1cc(C)cc(Nc2cc(=O)n(C3CCCCC3)c(=O)[nH]2)c1 | 18µM* | 22 | u | -2% | u | u
O=C(CC(c1ccccc1)c1ccco1)Nc1nccs1 (configuration not stated) | 15µM* | 7 | 2% | 13% | 3% | 26µM*
COc1ccc(-c2noc(-c3cc(C(C)C)[nH]n3)n2)cc1 | 18µM* | x | x | 0% | x | 21µM*
CCOc1ncccc1NC(=O)N1CCN(c2cnccn2)CC1 | x | x | x | 13% | x | x
CCc1ccc(-c2cc(C(=O)NCCc3ccccc3)c3ccccc3n2)cc1 | x | x | x | 17% | x | x
CCCCC1Cc2[nH]c(=S)[nH]c(=O)c2C(C(C)C)O1 (configuration not stated) | u | 40 | 10% | 0% | -9% | u
CCc1cc2c(=O)[nH]c(N3CCCC3)nc2s1 | -7% | -14 | 6% | -6% | 9% | -1%
COc1ccccc1NC(=O)CSc1nccn1Cc1ccccc1 | -26% | 0 | -2% | -1% | 0% | -14%
COc1ccc(OC)c(Nc2cc(C)c3ccccc3n2)c1 | u | -6 | u | 10% | u | u
Cc1cc(=O)n2[nH]c(-c3ccccc3)cc2n1 | -12% | 85 | -1% | 0%[57.4 µM] | 0% | -25%
CC(C)(C)OC(=O)NCc1ccc(CNC(=O)c2[nH]cnc2C(=O)N[C@@H](Cc2ccccc2)C(=O)OC(C)(C)C)cc1 | 21µM* | u | -12% | 3% | -1% | 18µM*
O=C1CCC2(CCCO2)CCN1Cc1ccccc1F (configuration not stated) | x | x | x | 32% | x | x
Cc1sc2nc(CSCC(=O)Nc3ccccc3C#N)[nH]c(=O)c2c1C | 16µM* | 1 | 0% | -10% | 1% | u
COc1cc(C2c3c(-c4cc(C)ccc4O)n[nH]c3C(=O)N2CCCO)ccc1OCCC(C)C (configuration not stated) | 29µM* | x | x | u | x | u
Cc1ccc(/C=N/NC(=O)CSc2nnc(-c3ccc(Cl)cc3)n2-c2ccc(Cl)cc2)o1 | u | -3 | 18µM* | -6% | u | 23µM*
COc1ccc(S(=O)(=O)N2CCC3CC2c2c(-c4ccc(C(F)(F)F)cc4)cccc23)cc1 (configuration not stated) | 5.2µM* | 10 | 11% | 6% | -22% | 4.6µM*
COc1ccc(-c2c(-c3ccccc3)n(C)c3ccccc23)cc1 | -19% | 17 | 4% | -6% | 19% | 4%
Cn1nccc1C(=O)NCC1Cc2cc(-c3cccc(OC(F)(F)F)c3)ccc2O1 (configuration not stated) | x | x | x | 4% | x | x
CCN(CC)c1ccc(C=Nc2ccc(S(N)(=O)=O)cc2)cc1 | x | x | x | 4% | x | x
SMILES | DT40 TDP1 no CPT | IL-1B inflam inh | HT1080-NT tox | ALOX12 inh | HT1080 IDH1KD tx | DT40 TDP1 CPT
COc1ccc(-c2csc(NC(=O)CSc3ccc(Br)cc3)n2)c(OC)c1 | 16µM* | -1 | -3% | -28% | -4% | 18µM*
N#C/C(=C\c1c(Oc2ccc(Cl)cc2)nc2ccccn2c1=O)C(=O)NC1CCS(=O)(=O)C1 (configuration not stated) | u | -100* | -13% | -2% | u | -14%
COc1ccc2nc(NC(=O)c3cccc(OCc4c(C)noc4C)c3)sc2c1 | 2.9µM* | -26 | u | -3% | u | 3.3µM*
CCCCCCc1cc2cc(-c3nnc(-c4cc(OC)c(OC)c(OC)c4)o3)c(=O)oc2cc1O | 23µM* | 40 | -2% | x | -9% | u
O=C(CCCc1cccs1)Nc1nc(-c2ccc(F)cc2)cs1 | 8.2µM* | -18 | -19% | -10% | -22% | u
C=CCN(Cc1cccc(OC)c1)C(=O)CCc1cccc(F)c1 | x | x | x | -6% | x | x
CN(c1ccccc1)S(=O)(=O)c1ccc(NC(=O)c2ccccc2C(=O)O)cc1 | u | -4 | 0% | u | 18% | u
Cc1ccc(Cl)cc1N1CCN(C(=O)c2c(C)oc3ncnc(N4CCOCC4)c23)CC1 | u | x | x | -10% | x | u
COc1ccc(C(=O)CSc2nc3nc(C)c(Br)cc3[nH]2)cc1 | x | x | x | 5% | x | x
